From PubChem BioAssay AID589 (National Center for Advancing Translational Sciences (NCATS), 2007)
About 6,200 (11%) of roughly 59,000 compounds were called active. About 9% were inconclusive and are not listed. No stated cut-off is given here; in the data, active means max dye-equivalent concentration above about 10 nM; inconclusive means mostly about 1.1 nM to 9.6 nM; inactive means weaker than that. The list comes from a sample in which actives are over-represented; it also holds similar structures and randomly drawn compounds.

assay: qHTS Assay for Spectroscopic Profiling in 4-MU Spectral Region; conditions: compound autofluorescence, 340/450 nm, 4-MU equivalents; hits give high values
In short: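 Compounds in 100 mM Tris, pH 8.0, incubated 15 min at room temperature, then fluorescence read at 340 nm excitation/450 nm emission. Signal converted to 4-MU dye-equivalent concentration using an on-plate six-point 4-MU standard curve.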

Max dye-equivalent concentration, active:
Cc1c(NC(=O)C(C)OC(=O)c2cc3c4ccccc4n(C)c3s2)c(=O)n(-c2ccccc2)n1C (stereo not given) 110 nM
CCc1nc(Nc2ccc3nccnc3c2)c2oc3ccccc3c2n1 55 nM
COc1ccc(CCn2c(-c3ccco3)nc3nc4ccccc4nc32)cc1OC 40 nM
CC(C(=O)O)N1C(=O)c2cccc3cccc1c23 (stereo not given) 15 nM
CCc1nnc(NC(=O)C2CCCN2S(=O)(=O)c2ccccc2)s1 (stereo not given) 18 nM

Max dye-equivalent concentration, inactive:
NC(=S)c1ccc(C(N)=S)o1
CC1(C)Cc2c(sc3nc4n(c(=N)c23)CCCCC4)CO1
COC(=O)Nc1ncc(CN2C(=O)c3ccccc3C2=O)s1
Cc1ccsc1C(=O)OCC(=O)c1cc2ccccc2o1
c1ccc(-n2nnnc2N2CCOCC2)cc1
C=CCOc1ccc(C2/C(=C(\O)c3c(C)[nH]c(C(=O)OC)c3C)C(=O)C(=O)N2CCN(C)C)cc1 (stereo not given)
O=C(CSc1nnnn1-c1ccc2c(c1)CCC2)Nc1ccc2c(c1)OCCO2
CC(=O)OCC(=O)[C@@]1(O)CC[C@@H]2[C@H]3CCC4=CC(=O)C=C[C@]4(C)[C@]3(F)[C@@H](O)C[C@@]21C
Cc1nc(NC(CC(C)C)C(=O)O)c2nc(C)oc2n1 (stereo not given)
CCOC(=O)N1CCN(CC(=O)c2c(C)[nH]c3ccccc23)CC1
CN1CCN(CC(=O)C23CC4CC(CC(C4)C2)C3)CC1
COC(=O)CNS(=O)(=O)c1ccc(Cc2ccc(S(=O)(=O)NCC(=O)OC)cc2)cc1
CC(=NCc1ccco1)C1=C(O)c2ccccc2C1=O
CCCCn1c(CN2CCN(CCO)CC2)nc2ccccc21
Cc1nn(Cc2ccccc2)c(Cl)c1C(=O)OC1CCOC1=O (stereo not given)
N=C(CC(=O)Nc1ccccn1)c1ccccc1
Cc1ccc(NC(=O)CCNS(=O)(=O)c2ccc3c(c2)oc(=O)n3C)cc1C
CCn1c(CSc2nncn2-c2ccc(OC)cc2)nc2cc(S(=O)(=O)N(C)C)ccc21
CCOCCCN1C(=O)CN(C2CCCCC2)C(=O)C1c1ccc(OCC)c(OC)c1 (stereo not given)
COc1ccc(OCC(=O)OCCN(C)C)cc1
Cc1ccc(Cn2nnc3c(=O)n(CC(=O)N4CCCCC4)cnc32)cc1
COc1ccc(CCN(Cc2cc3cccc(C)c3[nH]c2=O)C(=O)N2CCCC2)cc1OC
O=c1c2ccccc2oc2nc(C3CCCCC3)n(Cc3ccco3)c(=O)c12
COc1ccc(Cc2nnc(NS(=O)(=O)Cc3ccccc3)s2)cc1
COc1ccc(CNC(=O)C2CCN(S(=O)(=O)N3CCOCC3)CC2)cc1
